# Screening data from PubChem.
# mHTT-CaM PPI inh = inhibitors of human mutant huntingtin-calmodulin interaction. P42858. 3.6% of 190,000 active. AlphaScreen His-mHTT/GST-CaM binding, luminescence. inhibition, % at 15 µM;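 note: 0% = both proteins with DMSO and 100% = one protein alone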
# Target sequence (P42858 whole entry, looked up, stated change not applied): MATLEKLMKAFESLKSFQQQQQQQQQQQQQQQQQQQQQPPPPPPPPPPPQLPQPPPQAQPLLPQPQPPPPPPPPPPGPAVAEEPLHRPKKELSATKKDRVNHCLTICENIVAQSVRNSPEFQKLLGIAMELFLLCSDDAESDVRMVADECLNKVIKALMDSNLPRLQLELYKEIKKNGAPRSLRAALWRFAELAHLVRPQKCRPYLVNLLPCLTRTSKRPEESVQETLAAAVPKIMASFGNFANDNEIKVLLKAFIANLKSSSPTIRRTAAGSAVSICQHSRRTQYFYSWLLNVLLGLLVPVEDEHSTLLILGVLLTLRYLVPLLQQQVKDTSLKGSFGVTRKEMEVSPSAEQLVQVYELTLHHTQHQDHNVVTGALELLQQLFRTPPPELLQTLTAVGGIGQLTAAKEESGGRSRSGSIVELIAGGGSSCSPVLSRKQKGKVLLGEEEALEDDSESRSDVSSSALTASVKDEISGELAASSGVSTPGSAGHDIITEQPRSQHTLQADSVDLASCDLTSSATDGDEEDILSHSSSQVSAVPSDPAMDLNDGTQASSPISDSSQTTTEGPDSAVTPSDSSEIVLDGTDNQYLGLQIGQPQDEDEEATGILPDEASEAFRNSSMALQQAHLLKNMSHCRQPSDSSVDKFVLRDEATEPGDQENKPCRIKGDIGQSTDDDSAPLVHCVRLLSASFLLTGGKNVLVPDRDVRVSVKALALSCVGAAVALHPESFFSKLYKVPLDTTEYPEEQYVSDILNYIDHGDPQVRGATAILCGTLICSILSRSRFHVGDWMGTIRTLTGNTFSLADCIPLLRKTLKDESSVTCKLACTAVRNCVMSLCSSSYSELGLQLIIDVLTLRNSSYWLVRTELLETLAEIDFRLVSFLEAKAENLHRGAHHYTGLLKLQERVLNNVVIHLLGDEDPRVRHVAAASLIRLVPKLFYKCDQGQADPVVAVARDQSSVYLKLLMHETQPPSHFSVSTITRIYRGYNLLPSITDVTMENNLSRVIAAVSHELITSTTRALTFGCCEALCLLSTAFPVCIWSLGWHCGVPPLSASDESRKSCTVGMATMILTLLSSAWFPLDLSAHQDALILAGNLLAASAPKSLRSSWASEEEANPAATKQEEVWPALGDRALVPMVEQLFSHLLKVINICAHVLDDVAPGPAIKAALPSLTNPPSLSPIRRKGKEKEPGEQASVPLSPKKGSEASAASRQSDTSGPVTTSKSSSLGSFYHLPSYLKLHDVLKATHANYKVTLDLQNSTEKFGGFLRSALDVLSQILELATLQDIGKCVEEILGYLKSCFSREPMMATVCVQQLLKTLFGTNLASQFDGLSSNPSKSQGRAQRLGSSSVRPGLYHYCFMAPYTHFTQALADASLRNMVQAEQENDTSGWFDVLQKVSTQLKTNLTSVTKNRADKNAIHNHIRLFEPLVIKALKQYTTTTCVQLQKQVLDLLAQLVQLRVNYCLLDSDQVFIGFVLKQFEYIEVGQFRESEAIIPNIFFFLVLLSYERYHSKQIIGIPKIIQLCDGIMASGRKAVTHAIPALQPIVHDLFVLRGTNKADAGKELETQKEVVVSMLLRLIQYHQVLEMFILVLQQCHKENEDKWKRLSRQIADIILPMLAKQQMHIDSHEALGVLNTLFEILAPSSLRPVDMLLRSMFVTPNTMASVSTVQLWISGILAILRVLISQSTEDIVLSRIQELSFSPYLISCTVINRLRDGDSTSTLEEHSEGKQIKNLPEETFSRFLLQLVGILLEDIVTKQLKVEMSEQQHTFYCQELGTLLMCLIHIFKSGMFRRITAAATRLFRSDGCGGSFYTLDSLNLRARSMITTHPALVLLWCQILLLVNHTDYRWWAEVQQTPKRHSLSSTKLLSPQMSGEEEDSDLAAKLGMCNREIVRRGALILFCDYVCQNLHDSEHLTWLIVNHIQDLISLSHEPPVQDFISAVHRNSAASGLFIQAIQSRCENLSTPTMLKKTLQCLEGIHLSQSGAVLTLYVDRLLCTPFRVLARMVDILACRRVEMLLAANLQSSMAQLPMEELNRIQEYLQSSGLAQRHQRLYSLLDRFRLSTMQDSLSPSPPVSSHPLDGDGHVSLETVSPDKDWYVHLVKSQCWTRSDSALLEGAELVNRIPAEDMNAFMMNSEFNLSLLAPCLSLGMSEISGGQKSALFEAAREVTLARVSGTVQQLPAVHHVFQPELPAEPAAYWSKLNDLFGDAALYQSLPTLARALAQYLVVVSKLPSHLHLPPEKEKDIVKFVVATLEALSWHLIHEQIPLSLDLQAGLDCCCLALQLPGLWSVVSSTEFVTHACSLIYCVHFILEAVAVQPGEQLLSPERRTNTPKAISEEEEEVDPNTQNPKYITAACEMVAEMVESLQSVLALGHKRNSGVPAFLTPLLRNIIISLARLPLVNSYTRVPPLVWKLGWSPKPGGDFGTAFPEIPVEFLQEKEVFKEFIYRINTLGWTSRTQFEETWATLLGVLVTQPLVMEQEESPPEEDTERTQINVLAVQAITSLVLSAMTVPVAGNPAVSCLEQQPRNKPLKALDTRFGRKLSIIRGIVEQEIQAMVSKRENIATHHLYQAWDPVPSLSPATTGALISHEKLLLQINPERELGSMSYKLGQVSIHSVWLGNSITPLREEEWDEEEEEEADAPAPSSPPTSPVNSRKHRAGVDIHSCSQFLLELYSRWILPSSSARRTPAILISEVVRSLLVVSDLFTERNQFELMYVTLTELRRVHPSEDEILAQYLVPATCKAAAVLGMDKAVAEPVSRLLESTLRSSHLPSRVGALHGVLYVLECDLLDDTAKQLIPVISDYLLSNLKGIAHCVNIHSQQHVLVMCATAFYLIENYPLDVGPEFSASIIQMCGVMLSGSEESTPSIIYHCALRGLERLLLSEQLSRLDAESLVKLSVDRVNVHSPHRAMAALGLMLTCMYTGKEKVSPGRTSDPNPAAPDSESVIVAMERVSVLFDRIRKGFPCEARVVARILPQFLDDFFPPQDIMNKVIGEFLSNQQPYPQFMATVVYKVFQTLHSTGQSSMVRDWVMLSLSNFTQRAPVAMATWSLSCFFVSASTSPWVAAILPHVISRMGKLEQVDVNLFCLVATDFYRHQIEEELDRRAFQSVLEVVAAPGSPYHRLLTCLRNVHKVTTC
# Pf apPOL block = Pf-apPOL DNA polymerase inhibition | Recombinant Pf-apPOL, molecular beacon fluorescence, 1.5 h | inhibition, % at 10 µM | 0.25% of 210,000 active | AID 1794808
# An asterisk follows results filed as active; · = no result shown; ! = a repeat was not active. Only some compounds are listed: those with a hit (about 3.5% of all), similar ones and a draw of the others. Cut-off read from the data, not from the text of the source: active = inhibition above about 50%; inactive = the rest.
SMILES,mHTT-CaM PPI inh,Pf apPOL block
COc1ccc(-c2c3c(=O)n(C)c(=O)n(C)c3cn2C2CCCCC2)cc1,33,67*
O=C1Nc2cc(C(=O)N3CCN(c4cccc(Cl)c4)CC3)ccc2N2CCCCC12 (centres undefined),93*,2
O=S(=O)(Nc1nccs1)c1ccc2ccccc2c1,-2,·
CC1CCN(C(=O)C2CCN(c3nc4ccc(-c5cccnc5)nc4s3)CC2)CC1,17,-4
CCCCN1CCN(C(=O)C2CCN(c3nnc(-c4ccc(C)cc4)o3)CC2)CC1,25,0
Cn1cc2c3c(cccc31)CN(C(=O)c1ccc(Cl)cc1)CC2,54*,-4
COc1ccc(C2CC(=O)Oc3c(C(CCN4CCOCC4)c4cc(OC)c(OC)c(OC)c4)c(OC)cc(OC)c32)cc1 (centres undefined),0,-4
CC1(C)OCC2(CO1)CN(C(=O)c1ccc(=O)[nH]c1)C2,-6,-3
c1ccc(N/N=C2/C/C(=N\Nc3ccccc3)c3ccccc32)cc1,91*,·
COc1ccccc1/C=C1\N=C(c2ccccc2Br)OC1=O,1,-6
O=C(NCc1cccnc1)C(=O)NCc1cccnc1,-5,1
Cc1cc(OCC(=O)Nc2ccc(Br)cc2)nc(N2CCCC2)n1,6,-5
CCCCOc1ccc2c(c1)C(=O)c1cc(OCCCC)ccc1-2,7,-3
Cc1cc(/C=C2\NC(=O)NC2=O)c(C)n1-c1ccc(C#N)cc1,24,-2
O=C(Nc1ccccc1[N+](=O)[O-])c1ccc(Br)c(S(=O)(=O)Nc2ccccc2)c1,23,6
CC(C)C1C(=O)N(Cc2cn(CCC3OCCO3)nn2)CCS(=O)(=O)N1Cc1ccc(-c2cccc(N(C)C)c2)cc1 (centres undefined),68*,-1
CC(C)CC(=O)N1CCc2c(c(C(=O)NCc3ccc(F)cc3)nn2C)C1,59*,-1
O=C(c1cc(Cl)cc(Cl)c1)N1CCC(=O)N([C@H](COCc2ccccc2)Cc2ccccc2)CC1,92*,-3
CN1C(=O)CCC2(CN(C)S(=O)(=O)c3cccs3)CCCC12 (centres undefined),-14,-4
O=C(Nc1ccccc1)N1CCc2c(nc3cc(-c4ccccc4Cl)[nH]n3c2=O)C1,43,0
CC(C)Cc1nc(SCC(=O)Nc2ccccc2)n[nH]1,-4,2
Cc1ccc(-c2nc3s/c(=C\C=C\c4ccccc4)c(=O)n3n2)cc1,23,2
CCSc1nnc(NC(=O)c2ccc(N3CCCC3)nn2)s1,26,-6
CC(=O)c1c(C)oc2c1c1c(c3ccccc32)OCN(C2CC(C)(C)NC(C)(C)C2)C1,78*,7
Cn1c(N2CCCC(C(=O)NCCC3=CCCCC3)C2)cc(=O)n(C)c1=O (centres undefined),11,0
SMILES,mHTT-CaM PPI inh,Pf apPOL block
CCOC(=O)C(=O)NCC(c1ccc2c(c1)OCO2)N1CCOCC1 (centres undefined),-14,-6
COc1ccccc1/C=C1\SC(=O)N(Cc2ccc(F)cc2)C1=O,-3,-6
CC1=CC(C)C2(COC(CN3CCOCC3)OC2)C(C)C1 (centres undefined),11,-4
Cc1sc(NC(=O)c2nc3ccccc3s2)c(C#N)c1C,-1,7
C=CCc1ccc(OCCNCc2ccco2)c(OC)c1,4,-1
CCN(CCNS(=O)(=O)c1ccc2c(c1)CC(C)N2C(C)=O)c1ccccc1 (centres undefined),22,-1
Cc1ccc(-c2nn(-c3ccccc3)cc2C2SCC(=O)N2Cc2ccccc2)o1 (centres undefined),94*,4
c1ccc(C2CCC(NCCc3c[nH]c4ccccc34)CC2)cc1 (centres undefined),77*,-4
Cn1c(CC2CCN(S(=O)(=O)c3ccc(C(F)(F)F)cc3)C2)nc2cccnc21 (centres undefined),28,2
CCOc1ccccc1NC(=O)c1c(NCc2cccc(OC)c2OC)sc2c1CCC2,32,-17
Cc1cc(Cl)ccc1N1CCN(C(=O)c2cccc(Cl)c2)C(C)C1=O (centres undefined),2,2
CC(C)CC(=O)NC(c1ccccc1)c1ccc2cccnc2c1O (centres undefined),100*,10
Cc1c(C)c2cc3c(-c4ccc(Cl)cc4)coc3cc2oc1=O,-1,91*
CC(=O)Nc1cc(C(=O)NCc2ccccc2Br)c2ccc(C)nc2c1,55*,33
NCCSc1nc2ccccc2s1,10,7
O=C1CCCC2=C1C(c1ccc(OCc3ccccc3F)c(Cl)c1)C1=C(CCCC1=O)N2,-6,-4
Cc1ccc(C2CC(C(F)(F)F)n3ncc(C(=O)NCCCN4CCOCC4)c3N2)cc1 (centres undefined),15,2
COc1cccc(CNC(=O)C2CCN(c3nc4ccc(C)cc4[nH]3)CC2)c1,1,-11
CC(=O)Nc1cccc(N=Cc2cc([N+](=O)[O-])ccc2O)c1,0,-5
COc1cccc(C2C=C(c3ccc(Br)cc3)Nc3ncnn32)c1OC (centres undefined),66*,4
COc1ccc(N2C(=O)C3CCCN3C2c2ccc(N(C)C)cc2)cc1Cl (centres undefined),67*,0
COc1ccc(NC(=O)Nc2cccc(C)n2)cc1,-6,4
CCOC(CNC(=O)c1ccc2c(c1)ncn2-c1ccc(CC)cc1)OCC,13,29
O=c1ccc2c(Cl)cc(Cl)c(O)c2[nH]1,12,-3
COc1cc([N+](=O)[O-])ccc1-c1ccc(C(=O)Nc2ccc(N3CCCCC3)cc2)o1,51*,-5
SMILES,mHTT-CaM PPI inh,Pf apPOL block
Cc1ccc2c(C(=O)NCc3ccccc3Cl)cc(NC(=O)C(C)C)cc2n1,58*,0
Cc1onc(-c2c(Cl)cccc2Cl)c1C(=O)Nc1nc2ccc([N+](=O)[O-])cc2s1,85*,-22
Cc1ccc(NC(=O)N2CCN(Cc3nc4cccnc4n3-c3ccccc3)CC2)cc1C,5,5
COc1cccc(CC(=O)N2CCN(c3cc(-c4ccccc4)[nH]n3)CC2)c1,21,0
Cc1cc(C)c(S(=O)(=O)N=C2C=CC(=O)c3ccccc32)cc1C,98*,5
OC(C#CC(O)(c1ccccc1)c1ccccc1)c1cccnc1 (centres undefined),-6,-15
COc1ccc(OC)c(NC(=O)C2CCCN(C(=O)c3cccc(C)c3)C2)c1 (centres undefined),32,-27
Nc1ccc(C(=O)c2ccc(N)c(N)c2)cc1N,10,-11
CC(=O)N1CCN(CC(=O)N2N=C(c3cccc(C)c3)CC2c2ccc(C)cc2)CC1 (centres undefined),82*,-5
Cc1nnc(-c2ccccc2)n1-c1ccc([N+](=O)[O-])cc1,8,-2
COc1ccc(NC(=O)c2cccc(OCc3ccccc3)c2)c(OC)c1,-21,-4
COc1ccccc1NC(=O)C1CC(Cl)=CCC1C(=O)O (centres undefined),3,0
Cc1noc(C)c1C(=O)ON=C(N)COc1ccc(-c2nnco2)cc1,·,2
Cc1cc(C)c(S(=O)(=O)N2CCCC(C)(C(=O)NCc3ccccc3)C2)c(C)c1 (centres undefined),59*,-1
Cc1ccc(-c2cn3c(CC(=O)NCc4cccs4)csc3n2)cc1,52*,-21
COc1cccc2c1OC(C)(C)N1N=C(c3cccs3)CC21 (centres undefined),61*,-26
O=C(CN1C(=O)/C(=C/c2ccc(C(F)(F)F)cc2)Sc2ccccc21)N1CCCC1,14,4
N#C/C(=C\c1ccco1)c1nc2ccccc2[nH]1,3,-8
Cc1cc([N+](=O)[O-])c(C)cc1-c1ccc(/C=C/c2cc(C(F)(F)F)[nH]c(=O)n2)o1,95*!,-2
Cc1nn2c([N+](=O)[O-])c(C)[nH][n+]2c1C(=O)Nc1ccc(S(=O)(=O)Nc2nccs2)cc1,8,-2
CCOc1cc(/C=C(\C#N)c2nn(CCO)c(N)c2C#N)cc(I)c1OC,52*,0
CCOc1ccccc1OCCOc1ccc([N+](=O)[O-])cc1Cl,-19,-10
